The list shows a part of the results. Activity calls are given as the source filed them. The rule behind the calls is not given here.

The term viability denotes a read-out of living cells in per cent, often relative to untreated cells.

The test in a line: Assay for Inhibitors of Influenza NS1 Protein Function: Influenza virus replication assay in MDCK cells infected with virus A/PR/8/34. The settings on record: MDCK infected influenza A/PR/8/34, virus titer TCID50, at 5 µM; viability: measured here: MDCK cell viability, stronger effect = higher value; virus titer (log TCID50): stronger effect = lower value. From the text:
NIH Chemical Genomics Center [NCGC]
NIH Molecular Libraries Probe Centers Network [MLPCN]
Assay Submitter (PI): Daniel Engel
Influenza is a world-wide public health problem and emerging forms of the virus have the potential to cause a pandemic of equal or greater magnitude to the outbreaks recorded in 1918, 1957 or 1968. Vaccine development is proceeding and there also exist two classes of anti-influenza compounds. However these therapeutic modalities are neither fully effective nor widely enough available to fulfill global needs. In addition their potential usefulness against newly emergent strains is not known. Efforts are needed to develop novel agents against influenza virus, including broad-spectrum agents. Identification of small molecules that inhibit NS1 function either directly or by interfering with specific cellular pathways may be a key to increasing our defense against the virus.
We have miniaturized and optimized a cell based assay in which NS1 from influenza A is expressed in the budding yeast S. cerevisiae. NS1 is a multi-functional protein that counters the host innate immune response and facilitates viral versus cellular gene expression. Expression of NS1 causes a pronounced slow growth phenotype in yeast due to its intrinsic molecular activities. Small molecules that suppress the slow growth phenotype can be identified by a straightforward growth recovery assay using optical density (OD) as the measurement. The same yeast strain not expressing NS1 was used as positive control in the yeast growth recovery assay. The present experiment attempted to confirm the activity of compounds observed in the primary screen.
This assay confirms the activity of compounds from the primary screen by measuring their affect on viral replication.
Protocol details are given in Basu et al. J. Vir. 83(4):1881-1891 2009. […] All media and sera were from Invitrogen. […] Confluent cell monolayers were infected at a multiplicity of infection (MOI) of 0.1 for 48 h in the presence or absence of 5uM compound. Compounds were added at the beginning of infection and were present throughout the infection. After 48 h virus titers were determined by standard TCID50 analysis.
For `Cc1cc(C)c2cc(CN(Cc3nnnn3Cc3ccc(F)cc3)C3CCCC3)c(=O)[nH]c2c1`, the virus titer (log TCID50) is 8.5 log10 TCID50 (inactive) and the viability turned out to be 103%.

Take `Cc1ccc(Cn2c(C)nc3c(c2=O)c2nc4ccccc4nc2n3Cc2ccco2)cc1`: the viability stood at 101% and the virus titer (log TCID50) was 7.5 log10 TCID50 (active).

In the case of `O=C1c2cccc(OCC(=O)N3N=C(c4cccs4)CC3c3ccc(F)cc3)c2CCN1Cc1ccccc1` (stereo not given), the virus titer (log TCID50) is 8.5 log10 TCID50 (inactive) and the viability stood at 91%.

Take `O=c1cc(O)nc(SCc2ccccc2Cl)[nH]1`: the viability worked out at 104% and the virus titer (log TCID50) is 7.66 log10 TCID50 (inactive).

For `CCCc1cc(=O)[nH]c(SCC(=O)c2cc(C)n(CCC)c2C)n1`, the viability came out at 95.4% and the virus titer (log TCID50) was 7.5 log10 TCID50 (active).
